In PubChem BioAssay (EPA / NIEHS):
Results filed as inconclusive are left out. Active and inactive are the calls of the source. Rule for the calls: active = hit-call score of the fitted dose curve at least 0.9, where 1 is the maximum; inconclusive = response in the unintended direction; inactive = score below 0.9.

read-out: ABC Transporter (ABCB1), ABCB1 (gene 5243); assay: CLD_ABCB1_24hr: CellzDirect (CLD) Gene Expression Assay for ABC Transporter (ABCB1) at 24 hours (AID 2283684)
Method: CLD_24hr is a cell-based, multiplexed-readout assay that uses hepatocyte, a human liver primary cell, with measurements taken at 24 hours after chemical dosing in a 96-well plate.CLD_ABCB1_24hr is one of 16 assay component(s) measured or calculated from the CLD_24hr assay. It is designed to make measurements of mRNA induction, a form of inducible reporter, as detected with chemiluminescence signals by Quantitative Nuclease Protection Assay (qNPA) technology.Data from the assay component CLD_ABCB1_24hr was analyzed at the endpoint, CLD_ABCB1_24hr, in the positive analysis fitting direction relative to DMSO as the negative control and baseline of activity. Using a type of inducible reporter, gain-of-signal activity can be used to understand changes in the reporter gene as they relate to the gene ABCB1. Furthermore, this assay endpoint can be referred to as a primary readout. To generalize the intended target to other relatable targets, this assay endpoint is annotated to the transporter intended target family, where subfamily is ABC transporter.
Human hepatocyte cultures were treated daily for two consecutive days with fresh dosing solutions containing appropriate concentrations of the 320 ToxCast chemicals (chemical identities were blinded to CellzDirect and other ToxCast collaborators), vehicle control (0.2% DMSO), and positive control inducers as summarized in Table 1. Due to the large number of treatment groups and chemicals examined, the ToxCast chemicals were divided into two groups (spanning two independent cultures of hepatocytes from separate donor preparations (Hu778: ToxCast plates 1 and 2; Hu776: ToxCast plates 3 and 4). Each preparation of human hepatocyte cultures was treated with respective vehicle control, medium only control, set of six positive controls/reference chemicals for the five hepatic receptor pathways, and a subset of eight of the ToxCast chemicals (indoxacarb, pyrithiobac-sodium, norflurazon, cyhalofop-butyl, methomyl, thiram, acetochlor, and propiconazole). These replicate data, coupled with internal replicates designed within the blinded ToxCast chemical library, provided additional data to evaluate interindividual differences between hepatocyte preparations and their potential impact on chemical profiles.Cell morphology and integrity were evaluated using phase-contrast microscopy as an indicator of hepatocyte cell health (Tyson & Green, 1987). Cultures for each treatment group (i.e., media, vehicle [0.2% DMSO], positive control inducers [multiple concentrations], and the ToxCast chemicals [multiple concentrations]) were observed and cell morphology was assessed relative to vehicle control cultures at each harvest time point (0, 6, 24, or 48 h). […] Images were evaluated at the conclusion of the study to assess changes in cell integrity and account for the effects of chemical exposure on uncharacteristic changes in concentration-dependent gene expression profiles. The results from these determinations of apparent cytotoxicity were annotated (yes/no) alongside the corresponding qNPA data for reference.At the conclusion of each treatment period, hepatocyte cultures (96-well) were washed with 1 volume of HBSS, lysed by addition of 25 ul ArrayPlate lysis buffer (HTG, Tucson, AZ), and 70 ul/well of Denaturation Oil, denatured by incubation at 95C for 10 min, and frozen at approximately -70C until analysis by nuclease protection assay (qNPA) (Roberts et al., 2007). For qNPA analysis, cell lysates were thawed at 50C for approximately 30 min, qNPA probes were added, and samples were incubated at 95C for 10 min to begin the detection process by denaturing the target RNA, dissociating the duplexes and secondary structure hybridization. At the conclusion of the hybridization period, S1 nuclease reagent was added to each sample to digest all nonprotected nucleotides at 50C for 60-90 min. […]

SMILES | outcome
CNC(=S)S | inactive
CC(C)(C)c1ccc(CSc2cnn(C(C)(C)C)c(=O)c2Cl)cc1 | inactive
CS/C(C)=N/OC(=O)N(C)SN(C)C(=O)O/N=C(\C)SC | inactive
COc1nc(NC(C)C)nc(NC(C)C)n1 | inactive
Cc1cc(Cl)ccc1OCC(=O)O | inactive
CCOC(=O)C(Cl)Cc1cc(-n2nc(C)n(C(F)F)c2=O)c(F)cc1Cl (stereo not given) | inactive
COP(N)(=O)SC (stereo not given) | inactive
N#CC(CCc1ccc(Cl)cc1)(Cn1cncn1)c1ccccc1 (stereo not given) | inactive
N#Cc1nn(-c2c(Cl)cc(C(F)(F)F)cc2Cl)c(N)c1S(=O)C(F)(F)F (stereo not given) | inactive
CCCC1COC(Cn2cncn2)(c2ccc(Cl)cc2Cl)O1 (stereo not given) | inactive
OC(c1ccc(Cl)cc1)(c1cncnc1)c1ccccc1Cl (stereo not given) | inactive
COc1nc(C)nc(NC(=O)NS(=O)(=O)c2ccccc2Cl)n1 | inactive
O=C(O)COc1nc(Cl)c(Cl)cc1Cl | inactive
CC1COC(Cn2cncn2)(c2ccc(Oc3ccc(Cl)cc3)cc2Cl)O1 (stereo not given) | inactive
COc1cnc(OC)n2nc(NS(=O)(=O)c3c(OCC(F)F)cccc3C(F)(F)F)nc12 | inactive
C=CCC1=C(C)[C@@H](OC(=O)[C@@H]2[C@@H](C=C(C)C)C2(C)C)CC1=O | inactive
Cc1ccc(-c2c(Cl)nc(C#N)n2S(=O)(=O)N(C)C)cc1 | inactive
CCNc1nc(Cl)nc(NCC)n1 | inactive
N#Cc1cc(Br)c(O)c(Br)c1 | inactive
COC(=O)N(OC)c1ccccc1COc1ccn(-c2ccc(Cl)cc2)n1 | inactive

SMILES | outcome
CO/C=C(/C(=O)OC)c1ccccc1Oc1cc(Oc2ccccc2C#N)ncn1 | inactive
C#CCOS(=O)OC1CCCCC1Oc1ccc(C(C)(C)C)cc1 (stereo not given) | inactive
Cc1c(F)c(F)c(COC(=O)C2C(/C=C(\Cl)C(F)(F)F)C2(C)C)c(F)c1F (stereo not given) | inactive
CCCCOC(=O)c1ccccc1C(=O)OCCCC | inactive
CCNc1nc(Cl)nc(NC(C)C)n1 | inactive
COP(=S)(OC)Oc1nc(Cl)c(Cl)cc1Cl | inactive
CC(Oc1ccc(Cl)cc1Cl)C(=O)O (stereo not given) | inactive
C=CCC1=C(C)C(OC(=O)C2C(C=C(C)C)C2(C)C)CC1=O (stereo not given) | inactive
COc1nc(C)nc(NC(=O)NS(=O)(=O)c2ccccc2CCC(F)(F)F)n1 | inactive
CCCN(CCC)c1c([N+](=O)[O-])cc(S(N)(=O)=O)cc1[N+](=O)[O-] | inactive
CN(C)C(=S)SSC(=S)N(C)C | inactive
CCCCC(CC)COC(=O)c1ccccc1C(=O)OCC(CC)CCCC (stereo not given) | inactive
CCOC(=O)CC(SP(=S)(OC)OC)C(=O)OCC (stereo not given) | inactive
CC(C)Oc1cc(-n2nc(C(C)(C)C)oc2=O)c(Cl)cc1Cl | inactive
CCON=C(CC)C1=C(O)CC(c2c(C)cc(C)cc2C)CC1=O (stereo not given) | inactive
CCCCNC(=O)n1c(NC(=O)OC)nc2ccccc21 | inactive
CNC(=O)ON=CC(C)(C)SC | inactive
CCCCNC(=O)OCC#CI | inactive
Fc1ccc(Oc2ccnc3cc(Cl)cc(Cl)c23)cc1 | inactive
COC(=O)C(C)Oc1ccc(Oc2ccc(Cl)cc2Cl)cc1 (stereo not given) | inactive
